High-throughput results as filed in PubChem.
Gal4-VP16 FLuc = VP16 counterscreen qHTS for inhibitors of ROR gamma transcriptional activity; Drosophila S2 Gal4-VP16 UAS-luciferase, luminescence, 20 h; Potency, µM (titrated, usually from 53.6 µM), for inactives: top-dose activity, negative = inhibition, usual class: inhibitors; 3.5% of 310,000 active;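 further: Gal4-VP16 expression switched on by copper sulfate through the metallothionein promoter; nearly all actives have a fitted effect of over 50% in size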
Tau fluor cs = Counterscreen qHTS for Inhibitors of Tau Fibril Formation, Fluorescence Polarization; tau K18 P301L Alexa594 fluorescence, heparin fibrillization; Potency, µM (series often up to 57.7 µM), for the others: at the highest dose activity change, negative = decrease; 0.93% of 280,000 active; AID 1463, 2008; further: nearly all actives have a fitted effect of over 55% in size
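Human tau K18 P301L (15 uM unlabeled, 0.24 uM Alexa 594-labeled) in 100 mM sodium acetate pH 7 with 20 uM heparin, 6 hr at 37 C. ThT 30 uM added, 1 hr ambient; Alexa 594 FP and total fluorescence read at 555/632 nm.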
Tau fibril ThT = qHTS for Inhibitors of Tau Fibril Formation, Thioflavin T Binding. Microtubule-associated protein tau (Homo sapiens), P10636. recombinant tau K18 P301L, heparin-induced fibrillization, ThT fluorescence. Potency, µM (doses to about 57.4 µM), for inactives: at the highest dose activity, negative = inhibition, most hits filed as inhibitors. 2.1% of 270,000 active; further: nearly all actives have a fitted effect of over 55% in size
Target sequence (P10636 561-689 P618L limits assumed): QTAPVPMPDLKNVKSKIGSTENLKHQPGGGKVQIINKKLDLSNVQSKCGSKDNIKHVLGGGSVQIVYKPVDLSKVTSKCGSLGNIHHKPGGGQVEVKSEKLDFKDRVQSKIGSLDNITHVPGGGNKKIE
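Fibril formation assay: tau K18 P301L at 15 uM with trace Alexa 594 label, heparin inducer 20 uM, pH 7 sodium acetate buffer, 37 C for 6 hr; endpoint ThT signal.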
RORgamma inh = qHTS for inhibitors of ROR gamma transcriptional activity; Drosophila S2 Gal4-RORgamma UAS-luciferase reporter, 20 h; Potency, µM (highest dose often 53.6 µM), for inactives: top-dose activity change, negative = inhibition, most hits filed as inhibitors; 5.4% of 310,000 active; further: nearly all actives have a fitted effect of over 60% in size
Target sequence (P51450 whole entry, looked up, the tested form may be a part): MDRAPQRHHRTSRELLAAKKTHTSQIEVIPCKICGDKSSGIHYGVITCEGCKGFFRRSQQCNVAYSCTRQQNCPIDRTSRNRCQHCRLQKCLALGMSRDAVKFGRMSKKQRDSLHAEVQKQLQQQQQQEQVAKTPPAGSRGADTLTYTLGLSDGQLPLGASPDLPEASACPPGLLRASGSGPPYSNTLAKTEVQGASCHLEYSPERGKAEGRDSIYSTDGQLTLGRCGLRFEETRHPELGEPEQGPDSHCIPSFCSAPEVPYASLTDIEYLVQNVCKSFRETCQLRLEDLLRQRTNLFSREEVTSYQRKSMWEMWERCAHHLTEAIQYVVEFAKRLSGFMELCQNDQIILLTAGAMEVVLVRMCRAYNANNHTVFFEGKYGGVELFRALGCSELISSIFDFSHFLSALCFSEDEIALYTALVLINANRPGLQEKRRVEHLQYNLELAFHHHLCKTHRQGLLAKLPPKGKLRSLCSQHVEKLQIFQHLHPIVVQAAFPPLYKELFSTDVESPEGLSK
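Stably transfected Drosophila Schneider cells are the test system, with ROR gamma fused to Gal4 and luciferase under UAS control; luminescence is read after 20 hr of 700 uM copper sulfate induction at ambient temperature.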
Tau FP inhib = qHTS for Inhibitors of Tau Fibril Formation, Fluorescence Polarization. Microtubule-associated protein tau (Homo sapiens), P10636. K18 P301L tau heparin fibrillization, Alexa594 FP, 6 h. Potency, µM (top dose mostly 57.7 µM), for the others: at the highest dose activity, negative = inhibition, usual class: inhibitors. 0.39% of 280,000 active; further: nearly all actives have a fitted effect of over 55% in size
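Recombinant K18 P301L […], labeled with Alexa 594 at 0.24 uM over 15 uM unlabeled; heparin inducer 20 uM final; 37 C, 6 hr; FP endpoint.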
* marks the source's active call; other numbers are inactive results; ? = inconclusive; . = no result shown; [ ] = remark or other dose. Compounds with a hit are over-represented: about 7.3% of the library has one in this group of screens. The call rests on the fitted dose curve; in most records, active means well fitted curve in the direction sought with a large enough effect; inconclusive means small, poorly fitted or top-dose-only effect, or another doubt; inactive means no such curve, though single readings can be large; an effect the other way counts as inactive or inconclusive. On the % scale 0 is the no-effect control and ±100 the full control effect; potency means the concentration at half of the fitted maximal effect.

SMILES	Gal4-VP16 FLuc	Tau fluor cs	Tau fibril ThT	RORgamma inh	Tau FP inhib
Brc1ccc(-c2nc(-c3ccccn3)no2)o1	7.1µM*	1%	-5%	?	3%
CCc1cc(C(=O)c2ccc(OC)cc2)c(NC(=O)CN2CCCC2)s1	6%	-9%	?	2%	-11%
O=C(NCc1ccccc1)[C@]1(C(F)(F)F)C[C@H](CCC2CCCCC2)CCCO1	7%	.	.	-19%	.
Cc1nc(NC(=O)CN2CCCCC2)sc1C(=O)N(C)C	-12%	.	.	5%	.
CCCCCC(=O)Nc1nnc(CCc2ccccc2)s1	?	.	.	13µM*	.
CCOc1ccc(NC(=O)NCCN2CCN(c3cc(Cl)ccc3C)CC2)cc1	.	14µM*[quencher]	?	.	?
Cc1ccc(-n2c(SCC(=O)N3CCCc4ccccc43)nc3c([nH]c4ccccc43)c2=O)cc1	.	-9%	0%	.	1%
CCn1nnc(NC(=O)CSc2ccc(Cl)cc2)n1	10%	0%	-14%	1%	2%
CC(=O)OC1C(N2CCCCC2)c2c(ccc(/C=C/C(=O)N3CCCCC3)c2O)OC1(C)C (centres undefined)	1.3µM*	-3%	-10%	?	-1%
O=C(CCl)N(c1ccccc1)c1c[nH]c2ccccc12	?	-10%	-19%	14µM*	-1%
CCOC(=O)N/N=C/c1ccc(N(CC)CC)cc1O	?	?	?	?	7%
CS(=O)(=O)N(Cc1ccc(F)cc1)Cc1nc2ccccc2c(=O)[nH]1	1%	-3%	-5%	-14%	-5%
COc1ccc(C(=O)NC(=S)NCC2CCCO2)cc1 (centres undefined)	?	8%	9%	13µM*	2%
Cc1ccc(NC(=O)c2sc3nc(-c4ccncc4)ccc3c2N)cc1	.	-20%	?	.	-18%
O=C(CSc1ccccc1)Nc1nc2ccccc2[nH]1	?	-14%	2%	13µM*	-12%
CC(C)C(=O)Nc1nnc(NC(=S)Nc2ccccc2)s1	2.8µM*	-29%	-13%	0.56µM*	0%
CCOc1cc(Br)cc(/C=N/NC(=O)c2cccnc2)c1O	1µM*	.	.	0.79µM*	.
O=C(/C=C/c1ccco1)Nc1nc(-c2ccccn2)cs1	11µM*	-19%	?	2.8µM*	-2%
Cc1ccc(-c2cnc(SCC(=O)N3CCCc4ccccc43)n2C)cc1	-13%	-17%	?	11µM*	4%
O=C(c1ccccc1Oc1ccc([N+](=O)[O-])cc1)N1CCOCC1	1%	.	.	-2%	.
CCOC(=O)Cc1cc(=O)[nH]c(Nc2nc3ccccc3o2)n1	16µM*	-21%	?	10µM*	-6%
O=C(NC(=S)Nc1ccccn1)c1cccc([N+](=O)[O-])c1	?	-8%	-17%	3.5µM*	1%
CC1CN(C(=O)Nc2ccc(F)cc2F)CC(C)O1 (centres undefined)	-10%	.	.	-20%	.
CCOC(=O)c1ccc(NC(=O)c2cn(-c3ccccc3)nc2-c2ccc(C)cc2)cc1	.	?	-13%	.	8.9µM*
O=S(=O)(Nc1ccc(-n2cccc2)cc1)c1ccc(F)cc1	0%	?	-1%	-9%	-16%
SMILES	Gal4-VP16 FLuc	Tau fluor cs	Tau fibril ThT	RORgamma inh	Tau FP inhib
COc1ccc(/C=N/n2c(-c3cccs3)n[nH]c2=S)cc1	?	-21%	?	2.8µM*	-2%
Cc1noc(C)c1C(=O)N1CCC2(CC1)CCN(c1ccccn1)CC2	2%	.	.	-28%	.
O=c1c2ccc(Cl)cc2[nH]c(=S)n1Cc1cccnc1	?	-10%	3%	5µM*	2%
COc1cc(C2NC(=S)NC3=C2C(=O)CCC3)ccc1O (centres undefined)	-3%	.	.	-4%	.
CCOC(=O)CCN1C(=O)[C@H]2[C@@H]3[C@H](O)[C@H](O)CC(=O)[C@H]3CC[C@H]2C1=O	4%[10 µM]	1%[11.6 µM]	1%[11.5 µM]	7%[10 µM]	-2%[11.6 µM]
CN1/C(=C\C=N\NC(=O)c2ccc(O)cc2)C(C)(C)c2ccccc21	2.5µM*	4%	?	4.5µM*	14%
Cc1ccc(NC(=O)c2nc[nH]c2C(=O)N2CCN(c3ccccc3)CC2)cc1	13µM*	-20%	-5%	4.5µM*	-3%
O=C(Nc1ccc(C(F)(F)F)cc1)C1CCN(S(=O)(=O)c2ccc(N3CCCC3=O)cc2)CC1	3.5µM*	.	.	-7%	.
O=C(CCl)NC(=O)NC12CC3CC(CC(C3)C1)C2	?	6%	-4%	?	3%
CCN(c1ccccc1)S(=O)(=O)c1ccc(NC(=O)c2nc(S(C)(=O)=O)ncc2Cl)cc1	3.2µM*	-21%	?	6.3µM*	?
COC(=O)c1ccc(C(=O)Nc2nnc(-c3cccnc3)o2)cc1	2.8µM*	4%	-4%	2.5µM*	-1%
COc1ccc(Cl)cc1NS(=O)(=O)c1c(C)[nH]c(=O)[nH]c1=O	-6%	?	28µM*	3%	?
O=C(/C(=C/O)N=Nc1cccc(C(F)(F)F)c1)c1ccccc1	-5%	-23%	?	-17%	-12%
COc1ccc(C(=O)Nc2ccc(NC(=O)c3ccccn3)cn2)cc1	8%	.	.	4%	.
COc1ccc(/C=N\NC(=O)c2ccc([N+](=O)[O-])cc2)cc1COc1c(F)c(F)cc(F)c1F	4.5µM*	.	.	3.5µM*	.
CCOc1ccc(CCNC(=O)c2ccc(-n3c(C)cc4c3CCC(C)C4)cc2)cc1OCC (centres undefined)	.	-8%	?	.	-3%
CCCCN(CC)C(=O)CSc1nc2ccccc2c(=O)n1Cc1ccco1	.	-7%	-10%	.	2%
CCOc1cc(-c2nc3c(c(CC)nn3-c3ccccc3)c3cc(OC)c(OC)cc23)ccc1O	.	?	-10%	.	-5%
O=c1[nH]n2c(=O)c3c([nH]c2c1N=Nc1cccc(Cl)c1)CCC3	?	1%	-1%	-2%	2%
CN1CCN(CCCNC(=O)Cn2c(-c3cccs3)cc3cc(Cl)ccc32)CC1	.	-28%	-14%	.	-13%
CCOc1ccc2nc(NC(=O)Nc3ccccc3)sc2c1	?	?	?	-45%	-8%
COc1ccc(Cn2c(SCC(=O)N3CCN(c4ccc(F)cc4)CC3)nc3ccccc32)cc1	.	-8%	-17%	.	8%
O=C(Nc1nc2ccc(S(=O)(=O)N3CCCC3)cc2s1)c1ccccn1	?	-23%	-6%	2.8µM*	-3%
